We go through 102 molecules from ChEMBL document CHEMBL3988442, “University of Dundee, Small-Polar-MMV Screening Library” (2021).

Each structure is given as a SMILES string. Screen size: about 38,000 compounds; about 1,200 (3.2%) showed an effect of 50% or more. The median lay at about -58%. Many of the other results were omitted from the sample, so strong results are more common in it than they were.

The subject of the test is Plasmodium falciparum. In words: Calibr Malaria Delayed Death Assay SOP. The class given is functional, organism-based. Also on record: scale not given: in the data most compounds retested in dose-response had high values. The note with it: concentration 4.99e-06 (unit not given; other assays of the set use mol/L).
In the case of `CN(C)CCNC(=O)c1nc2c(s1)CCCN2C(=O)C1CC1.O=C(O)C(F)(F)F`, the “Percent Effect” value is recorded as 21.8%.
The result for `CS(=O)(=O)NC1CCN(C(=O)NCc2cccnc2)CC1` reads -62.74%.
To `CN(Cc1ccccc1C(F)(F)F)C(C(N)=O)c1ccccc1` (configuration not stated) belongs -32.88%; to `Cc1cc(C2CCCN2CCC(=O)N2CCc3sccc3C2)no1` (configuration not stated), -5.731%; to `CN1CCN(c2ccccc2NC(=O)NCCc2ccc(O)cc2)CC1`, -22.54%.
For the molecule `CC(O)CN1CCC(CNCc2cn(-c3ccccc3)nn2)CC1` (configuration not stated), the “Percent Effect” value is -67.96%.
To `CN(C)[C@@H]1CCN(c2ncc(F)cn2)[C@H]1Cc1ccccc1.O=C(O)C(F)(F)F.O=C(O)C(F)(F)F` belongs 88.46%.
The result for `CN1CC(=O)N(c2ccccc2)CC12CCN(CCO)C2.O=C(O)C(F)(F)F.O=C(O)C(F)(F)F` (configuration not stated) reads -19.33%; that for `Cc1noc(C2CCC3(CCN(C(=O)c4ccnnc4)CC3)O2)n1` (configuration not stated), -55.26%; that for `Cc1c(-c2ccccc2)nc2c(c(C)c(C)n2CCN(C)C)c1N`, 79.27%.
Turning to `CC1CN(CC2CCCCC2)CCN1c1ccc2nncn2n1` (configuration not stated), the “Percent Effect” value is listed as 13.91%.
The result for `CCOCC(=O)NCCc1nc(C2CC2)cc(C(F)(F)F)n1` reads -127.5%; that for `CC(=O)NC1CCN(c2nc(N)nc3c2CCCC3)C1` (configuration not stated), -119.8%; that for `N[C@H]1CN(C(=O)c2ccc(Cl)cc2O)C[C@@H]1C1CC1`, 32.78%.
The result for `CC(=O)N1CCOC2(CCCN(C(=O)c3ccc(Cl)cc3)C2)C1` (configuration not stated) reads -118.1%.
The result for `CNS(=O)(=O)c1cccc(C(C)NCc2ccc(F)cc2F)c1` (configuration not stated) reads -6.511%.
Take `COc1cccc(N2CCC(CNCc3cccc(C#N)c3)C2)c1` (configuration not stated): the “Percent Effect” value was -60.34%.
Turning to `O=C(NCCc1ccccn1)[C@@H]1CC[C@@H]2[C@@H](CCN2Cc2ccoc2)O1.O=C(O)C(F)(F)F.O=C(O)C(F)(F)F`, the “Percent Effect” value is reported as -61.1%.
The result for `CCCNC(=O)CNc1ccccc1OCCC(=O)OC` reads -87.74%.
To `COCCO[C@@H]1CCN(C(=O)c2occc2C)[C@H]1Cc1cnn(C)c1` belongs -35.95%; to `Cn1cc(Br)c(C(=O)NCCCn2cc(Cl)cn2)n1`, -63.62%.
The result for `CNc1cc(C)nc(NCc2cc(C)cc3c(C)c(C)[nH]c23)n1` reads 91.83%.
With `c1ccc(Cc2noc(CN3CCCC(Cn4cncn4)C3)n2)cc1` (configuration not stated), the “Percent Effect” value is listed as -77.91%.
To `Clc1ccc(C2(NCc3noc(C4CC4)n3)CCOCC2)cc1` belongs -1.957%; to `CCOCC1CN(C(=O)N2CCCC2)Cc2cnn(CC)c21` (configuration not stated), -92.45%; to `NC(=O)Cn1cnc2nc3n(c2c1=O)CCC3`, -106.4%.
The result for `Clc1cccc2c3c([nH]c12)CCN(Cc1cc2n(n1)CCNC2)C3` reads 78.46%.
The result for `Cc1cc(C(=O)N2CCc3nc(N4CCOCC4)nc(C)c3C2)c(C)o1.O=CO` reads -46.43%; that for `O=C(Cc1noc(C(=O)NCC2CC2)n1)Nc1cccc(C(F)(F)F)c1`, 7.243%; that for `Cc1ncc(CN(C)C2CCCN(c3cccnn3)C2)s1` (configuration not stated), -24.6%.
Consider `Cn1cccc1C(=O)N1CCc2onc(Cn3cccn3)c2C1`, for which the “Percent Effect” value is -37.04%.
Consider `CC(NC(=O)NCCCN1CCCC1=O)c1ccc(Cl)s1` (configuration not stated), for which the “Percent Effect” value is on record as -33.34%.
To `Cc1cc(C)n(CC2CCCN2CC(=O)N(C)CCC#N)n1` (configuration not stated) belongs -49.25%; to `Cc1cc(C)n(-c2cncc(NCCNS(C)(=O)=O)n2)n1`, -82.28%; to `O=C(NCCCO)c1cc(-c2cc[nH]n2)n2ccccc12.O=C(O)C(F)(F)F`, -31.15%.
The result for `CCC(=O)N1CCCC1c1csc(Nc2cnccn2)n1` (configuration not stated) reads -46.83%; that for `Cc1ccc(CNC2CC3(CCN(CCO)CC3)c3ccccc32)s1.O=C(O)C(F)(F)F.O=C(O)C(F)(F)F` (configuration not stated), 84.71%; that for `CCN(CC)Cc1ccc(C(=O)NC2CCc3cc(Cl)ccc32)o1` (configuration not stated), 54.73%.
With `Cc1nc(CC(=O)N2CCCC(n3ccnc3C(C)C)C2)cs1` (configuration not stated), the “Percent Effect” value was -131%.
In the case of `NC(=O)c1ccc(N2CCCCC2)c(NC(=O)c2cc(Br)ccc2F)c1`, the “Percent Effect” value is listed as -77.22%.
In the case of `CCN(CC1CCCN(CCc2cccc(OC)c2)C1)C(=O)CN(C)C` (configuration not stated), the “Percent Effect” value is reported as 83.05%.
The result for `NC(=O)CCC1CCCN(c2ccc3c(Cl)ccnc3c2F)C1` (configuration not stated) reads -15.33%; that for `CSc1ncnc(NCc2ccccc2F)c1C#N`, -23.93%.
To `COCCN(C)C(=O)Cn1cccc(OC)c1=O` belongs -122.8%; to `O=C(c1cnn(-c2ccccc2Cl)c1)N1CCN(CCO)CC1`, -76.86%.
To `CNC(=O)N1CCCCC1c1nnc2n1CCCC2` (configuration not stated) belongs -92.12%; to `CC(Nc1ncnc2c1CCNC2)c1ccc2c(c1)CCCC2` (configuration not stated), 70.15%.
Consider `CN(CC1CCCN1C)c1nccc(C2CCCC2)n1` (configuration not stated), for which the “Percent Effect” value is listed as 7.396%.
To `Cc1noc(C)c1CN1C[C@H](OCC2CC2)[C@H]2COC[C@H]21.O=C(O)C(F)(F)F` belongs -59.49%.
Turning to `Cc1nc(CCN)cc(N(C)Cc2nc3ccc(F)cc3[nH]2)n1`, the “Percent Effect” value was -113.9%.
Take `CCN1CCN(CC(O)c2cc(Cl)ccc2Cl)CC1` (configuration not stated): the “Percent Effect” value came out at 76.72%.
Consider `Cc1nc2c(c(N(C)C)n1)CCN(C(=O)c1ccc(N)nc1)C2`, for which the “Percent Effect” value is on record as -40.57%.
To `Cc1nc(N2CCCC2)nc2c1CCN(C(=O)C(C)C)CC2` belongs -54.78%.
To `CC(NC(=O)NCC1(c2ccc(F)cc2)CCCC1)c1nncn1C` (configuration not stated) belongs -7.891%.
To `CSCc1cc(C(=O)NC2(C#N)CC2)ccc1F` belongs -114.4%; to `COc1nc2c(cc1C(=O)N1CCCCC1c1ccccn1)CCC2` (configuration not stated), -121.2%.
`COc1cc(C(=O)NC(C)c2cccs2)cc2c1OCCO2` (configuration not stated): the “Percent Effect” value was 13.73%.
To `O=C(Nc1cc(C(F)(F)F)c[nH]c1=O)C1CCCO1` (configuration not stated) belongs -102.8%; to `O=C1CC2(CCN(Cc3ccsc3)C2)CN1c1ccc2c(c1)OCO2` (configuration not stated), -25.08%; to `CCc1nc(CN(C)C2CCN(CCCOc3ccccc3)C2)no1` (configuration not stated), -2.481%.
The result for `Cc1cc(C)nc(NC2CCc3nc(C)nn3C2)n1` (configuration not stated) reads -11.11%; that for `Cc1csc(C2CCCCN2C(=O)CN(C)C2CC2)n1` (configuration not stated), -127%.
As to `COc1ccc(CN2CCC3(CCCN(c4ncc(F)cn4)C3)C2)cc1.O=C(O)C(F)(F)F` (configuration not stated), the “Percent Effect” value was determined as 86.34%.
As to `COc1ccc(C(=O)NCCN2CCC(c3cccs3)CC2)cc1OC`, the “Percent Effect” value is 29.34%.
The result for `Cn1cnc(C(=O)N2CC3(CCN(S(=O)(=O)c4ccccc4)C3)C2)c1` reads 9.335%; that for `CNC(=O)c1cn2cc(-c3cccc(Cl)c3)n(CC=C(C)C)c(=O)c2n1`, 56.44%.
The result for `CSc1ccc(CN(CCO)C(=O)CCc2ccc(O)cc2)cc1` reads -83.46%.
The result for `COC(=O)c1cccc(C(=O)N(C)Cc2cccc(F)c2)c1` reads -135.6%; that for `CCc1cnc(N)nc1N[C@@H](C)c1ncccc1C`, 2.334%.
On to `COC(=O)c1c(C(F)(F)F)cnc(OC)c1Cl`, for which the “Percent Effect” value is listed as -7.4%.
The result for `COc1ccc(CN2CCC3(CC2)CC(c2cccnc2)CO3)cc1.O=C(O)C(F)(F)F.O=C(O)C(F)(F)F` (configuration not stated) reads -68.03%.
To `FC1(F)CCNCC12CCN(c1ccccn1)C2` (configuration not stated) belongs 56.42%.
As to `CC(NC(=O)N1CCN(c2cccs2)CC1)c1ccc(C#N)cc1` (configuration not stated), the “Percent Effect” value is 61%.
The result for `CC(=O)Nc1cccc(CN2CCCC2C(=O)Nc2nccs2)c1` (configuration not stated) reads -76.05%.
As to `CCC(NC(=O)CNC(=O)OC)c1cc(F)ccc1F` (configuration not stated), the “Percent Effect” value is listed as -47.96%.
The result for `CN1CCCC1CCn1ccnc1-c1ccc2ccccc2n1` (configuration not stated) reads 54.89%.
The result for `Cc1n[nH]c(C)c1-c1cc(-c2ccc[nH]2)nc(N)c1C#N` reads -191.7%; that for `CC(NCC1(N(C)C)CCOCC1)c1ccc(S(C)(=O)=O)cc1` (configuration not stated), -124.5%; that for `Cc1noc(Cl)c1CCC(=O)N1CCN(CC(C)(C)O)CC1`, -36.25%.
On to `Cc1ccc(CNCC2Cn3nncc3CO2)s1` (configuration not stated), for which the “Percent Effect” value is given as -76.38%.
The result for `CC(O)CN1CCC(CNCc2cccc(Cl)c2)CC1` (configuration not stated) reads 87.41%; that for `Cc1[nH]c(=O)[nH]c(=O)c1CN1CCCC(CCc2ccccc2)C1` (configuration not stated), -20.63%; that for `NC(=O)CCNC(=O)NCC1(c2ccccc2Cl)CCC1`, -18.8%.
To `Cc1nc[nH]c1-c1nccn1CCN1CCCOC1=O` belongs -113%; to `Cc1ccsc1C(=O)N1CCC2(CC1)C(=O)N(C)CCN2CC1CC1.O=C(O)C(F)(F)F`, -41.45%; to `CC(NCc1ccc(C(C)(C)C)cc1)c1ccc(S(C)(=O)=O)cc1` (configuration not stated), -13.51%.
The result for `Clc1ccccc1C1(c2ccnc(C3CC3)n2)CCNCC1` reads 72.39%; that for `CCN(C)CC(C)Cn1cnc(-c2ccccc2)c1C` (configuration not stated), -12.51%; that for `CN1CCO[C@@H]2CN(S(=O)(=O)c3ccccc3)C[C@@H]2C1.O=C(O)C(F)(F)F`, -22.42%.
For `CCn1ccnc1CNCC1CCN(CC(O)c2ccccc2)CC1` (configuration not stated), the “Percent Effect” value is -30.37%.
To `Cl.Cl.O[C@@H]1C[C@@](CNCc2ccc(F)cc2)(COc2cccnc2)C[C@@H]1O` belongs 40.62%.
As to `Cc1ccc(S(=O)(=O)NCC(O)c2ccoc2)s1` (configuration not stated), the “Percent Effect” value was -144.6%.
The result for `CCc1noc(C)c1C(=O)NCc1cc[nH]n1` reads -11.39%.
With `O=C(c1cc(-c2ccn(CC3CC3)n2)n2ccccc12)N1CCOCC1`, the “Percent Effect” value is on record as 67.86%.
The result for `CS(=O)(=O)NCC1CCCCN1Cc1cccc(C#N)c1` (configuration not stated) reads -99.98%; that for `COCCC1COC2(CCN(C(=O)c3cccn3C)CC2)C1` (configuration not stated), -157.5%; that for `CC(C)NC(=O)c1nn(C)c(NC(=O)Cc2ccccc2)c1F`, -24.59%.
The result for `COc1cccc(CNCc2ccc(F)c(Cl)c2)c1O` reads 79.38%; that for `CC(C)(C)C(=O)NCc1nccn1CCc1ccccc1`, 10.03%.
To `Cc1cc(C)cc(NCCC(=O)NC2CCCCC2)c1` belongs -32.74%; to `CC(C)Nc1nc(N2CCCC2)nc2c1CN(C)CC2`, 48.45%.
Consider `CC(=O)Nc1ccc(-n2ccc3nc(N4CCCC4)ncc3c2=O)cc1`, for which the “Percent Effect” value was -5.195%.
